This is an account of results in PubChem BioAssay (NCI).

About 83,000 compounds went through this panel and 20% of them were active in at least one assay; those are over-represented in the sample as a whole.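 A percent growth of 40 corresponds to 60% growth inhibition; 0 means no net growth; -100 means all cells died. Active threshold: below 10.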 Calls of active or inactive are those of the source.

The subject of this assay is MCF7 breast. Kind of assay: NCI-60 one-dose screen, 48 h (100 = growth as untreated, 0 = no growth, -100 = all killed). As to conditions: 10 µM unless noted.
Take `O=C1C2=C(C(=O)c3c(O)ccc(O)c31)N(c1cccnc1)Cc1ccccc1O2`: the growth was -18% (active).

In the case of `CCCCCCc1nc2c(c(C)nn2-c2ccccc2)c2c1CCCCC2`, the growth was 107% (inactive). Turning to `COc1ccc(-c2nc3sccn3c2-c2ccnc(NCCCNS(=O)(=O)c3ccc(C)cc3)n2)cc1`, the growth was 34.3% (inactive).

For the compound `NC(=O)c1cccc(N2Cc3ccccc3OC3=C2C(=O)c2c(O)ccc(O)c2C3=O)c1`, the growth is -22.3% (active).

As to `Nc1cccc2c1CN(C1CCC(=O)NC1=O)C2=O` (centres undefined), the growth was 94.5% (inactive). The value for `COc1ccc2c(c1)C(=O)/C(=C/c1ccc(O)cc1)O2` was 22.8% (inactive); that for `COc1cccc(-c2nc3sccn3c2-c2ccnc(NCCCNS(=O)(=O)c3ccc(F)cc3)n2)c1` was 39.9% (inactive). The figure for `COC1=CC(c2ccc[nH]2)=N/C1=C\c1[nH]c(C)c(C(=O)CCCCC(=O)NCc2ccccc2)c1C` is -100% (active); for `COc1ncc(-c2ccc3ncnc(Nc4cccc(Cl)c4)c3c2)cc1NS(=O)(=O)C1CC1` it is 7.65% (active); for `C=C1C(=O)O[C@H]2[C@H]1CC/C(Cn1cc(-c3ccsc3)nn1)=C\CC[C@@]1(C)O[C@@H]21` it is -72.6% (active). With `C=C1C(=O)O[C@H]2[C@H]1CC/C(COC(=O)NCCc1ccc(OC)cc1)=C\CC[C@@]1(C)O[C@@H]21`, the growth is 2.77% (active). As for `CCN(C(=O)c1cc2ccccc2[nH]1)[C@H]1CCC[C@@H](NCc2ccc(OC)cc2)C1`, the growth was 84% (inactive).

With `COc1ccc(C2NC3=C(CCCC3)C(C#N)(C#N)C2(C#N)C#N)cc1` (centres undefined), the growth is 49.9% (inactive). Take `CCCCCc1c(C)[nH]c(/C=c2\[nH]/c(=C3/C=c4ccccc4=N3)cc2OC)c1C`: the growth was -54.5% (active). The figure for `Nc1c(C(=O)Nc2cccc(Cl)c2Cl)sc2nc3c(cc12)C(=O)CCC3` is 86.7% (inactive). Take `O=C1CCC/C=C\C[C@H]2C=CC(=O)/C2=C/C[C@H](C/C=C\CC(F)(F)F)O1`: the growth is 6.19% (active). The value for `COc1ccc(/C=C/C(=O)/C=C/c2cc3ccc(Cl)cc3[nH]c2=O)cc1` was 25.2% (inactive). The figure for `N#Cc1c(NC(=O)c2ccc([N+](=O)[O-])o2)[n+]([O-])c2cc(F)c(F)cc2[n+]1[O-]` is 96.5% (inactive); for `CC(CCc1ccccc1)NC(=O)c1n[nH]c(=O)c2ccccc12` (centres undefined) it is 90.7% (inactive). The value for `COc1ccc(/C=C/c2cc(N3CCOCC3)c3cc(F)c(F)cc3n2)cc1OC` was 22.1% (inactive); that for `CC(C)C[C@H](NC(=O)Cn1ccc(NCc2ccccc2)cc1=O)B(O)O` was 28.9% (inactive). In the case of `CCNc1nc(N2CC(=O)Nc3cc(OC)ccc32)c2ccccc2n1`, the growth was 3.09% (active). Turning to `COc1ccc(/C=C/c2nc(N3CCOCC3)c3nc(Cl)c(Cl)cc3n2)cc1OC`, the growth is 111% (inactive). `O=S=Nc1ccc([N+](=O)[O-])cc1`: the growth was 95.7% (inactive).
